DT40 TDP1 CPT: growth inhibition of DT40 Tdp1-/-;hTDP1 cells with camptothecin (screen for TDP1 inhibitors); chicken DT40 Tdp1-/-;hTDP1 cells + 20 nM CPT, ATP luminescence, 48 h; Potency, µM (series often up to 46.2 µM), actives largely listed as inhibitors; 12% of 420,000 active; AID 686979; further: nearly all actives have a fitted effect of over 55% in size
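Chicken DT40 Tdp1-/- cells stably complemented with human TDP1 were seeded at 400 cells/well in medium containing 20 nM camptothecin, exposed to pin-transferred compounds, and grown at 37 °C for at least 48 hr. Viability was read as ATP luminescence.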
uPA surface inh: inhibitors of cell surface uPA generation. cell surface uPA generation assay, qHTS. Potency, µM (highest dose often 38.3 µM), actives largely listed as inhibitors. 0.31% of 330,000 active. AID 540303; active means well fitted inhibition curve with a large enough effect; inconclusive means small, poorly fitted or top-dose-only effect; inactive means no such curve, though single readings can be large or run the other way; tested in mouse RAW 264.7 cells; further: nearly all actives have a fitted effect of over 55% in size
HT1080 IDH1KD tx: kills HT-1080 cells with IDH1 knockdown. Potency, µM (series often up to 46.1 µM), most hits filed as cytotoxic. HT-1080 IDH1 knockdown viability, ATP luminescence, 48 h. 2% of 360,000 active
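Knockdown cells (IDH1KD HT-1080) received compounds 2 h after plating at 750 cells/well and were kept 48 h at 37 °C in 5% FBS RPMI. A CellTiter-Glo luminescence read gave % activity for curve fitting.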
IL1B secr inh: inhibitors of inflammasome signaling (IL-1 beta secretion) | AID 743279 | THP-1 LPS/ATP IL-1B secretion, AlphaLISA, 16 h; hits give low values | 4.7% of 360,000 active | activity change, % at 57.5 µM; in the data active means activity change below about -50%; inconclusive means mostly about -30% to -49%
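Secreted IL-1B measured by AlphaLISA bead assay after 16 h compound exposure of THP-1 cells; compounds (final up to 57.5 uM) added 1 h before LPS (250 ng/mL) and ATP (1.25 mM) stimulation; lower signal means less secretion.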
TDP1 cell noCPT: qHTS for Inhibitors of human tyrosyl-DNA phosphodiesterase 1 (TDP1): qHTS in cells in absence of CPT | DT40 Tdp1-/- hTDP1 cells, no CPT, ATP luminescence, 48 h | Potency, µM (series often up to 46.2 µM), hits mostly inhibitors | 15% of 420,000 active | AID 686978, 2013; further: nearly all actives have a fitted effect of over 55% in size
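A cellular qHTS used chicken DT40 cells lacking endogenous Tdp1 but carrying stably transfected human TDP1. Compounds were applied without camptothecin, and cell growth kinetics were judged by ATP-dependent luminescence after ≥48 hr.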
HT1080NT lethal: kills 2HG-producing HT-1080-NT fibrosarcoma cells; Potency, µM (doses to about 46.1 µM), usual class: cytotoxic; AID 686970; HT-1080-NT fibrosarcoma viability, CellTiter-Glo ATP luminescence, 48 h; 1.6% of 360,000 active;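 further: NT is the 2HG producing partner of a matched IDH1 knockdown line; nearly all actives have a fitted effect of over 55% in size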
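Compounds were tested in concentration-response format on HT-1080-NT cells for 48 hours at 37 degrees C. Cell viability came from CellTiter-Glo luminescence; curves were classified by r2, response magnitude and activity.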
Large screens that a line does not name were inactive. Rows were chosen to be rich in hits. Some 19% of all compounds tested hit in one or more screens of this group. Unless noted, the call rests on the fitted dose curve; in most records, active means well fitted curve in the direction sought with a large enough effect; inconclusive means small, poorly fitted or top-dose-only effect, or another doubt; inactive means no such curve, though single readings can be large; an effect the other way counts as inactive or inconclusive.

COc1ccc(C2CC(c3cccs3)=NN2C(=O)CSc2nc(=O)n3ccc(C)cc3n2)cc1 (stereo not drawn)	DT40 TDP1 CPT inconclusive, IL1B secr inh inconclusive, TDP1 cell noCPT 5.8µM
Cc1ccc2oc(C(=O)Nc3sc4c(c3C(=O)NCc3cccnc3)CCCC4)cc(=O)c2c1	TDP1 cell noCPT inconclusive (no result: uPA surface inh, HT1080 IDH1KD tx, IL1B secr inh, HT1080NT lethal)
COc1ccc(/C=C/C(=O)c2ccc3c4c(cccc24)CC3)cc1OC	DT40 TDP1 CPT 21µM, HT1080 IDH1KD tx 16µM, TDP1 cell noCPT 16µM, HT1080NT lethal inconclusive
CCCN1C(=O)/C(=C/c2cc(C)n(C)c2C)SC1=Nc1ccc(OC)cc1	DT40 TDP1 CPT 13µM, TDP1 cell noCPT 9.2µM, HT1080NT lethal inconclusive
O=[N+]([O-])c1c(Nc2ccccc2O)cc(N2CCOCC2)c2nonc12	DT40 TDP1 CPT 16µM, HT1080 IDH1KD tx inconclusive, TDP1 cell noCPT 15µM
CN(c1ccc(-c2csc(NC(=O)CCCc3nc4ccccc4c(=O)[nH]3)n2)cc1)S(C)(=O)=O	DT40 TDP1 CPT 21µM, TDP1 cell noCPT 8.2µM (no result: uPA surface inh)
COc1ccc(OC)c(NC(=O)c2cccc(NC(=O)c3ccccc3C(=O)O)c2)c1	none
CSCCC1NC2(C(=O)Nc3c(Cl)cccc32)[C@@H]2C(=O)N(C3CCCC3)C(=O)[C@H]12 (stereo partly drawn)	TDP1 cell noCPT inconclusive
Cc1cc(Br)cn2c(Cc3ccsc3)c(-c3ccccc3)nc12	DT40 TDP1 CPT inconclusive, TDP1 cell noCPT inconclusive (no result: uPA surface inh)
Cc1cc(C)nc(/N=C(/NC(=O)Nc2cccc(Cl)c2)Nc2ccccc2)n1	DT40 TDP1 CPT inconclusive, TDP1 cell noCPT 18µM
CCCN1C(C(=O)c2ccccc2)=C(OC(=O)C(C)(C)C)c2ccccc2S1(=O)=O	DT40 TDP1 CPT 4.11µM, TDP1 cell noCPT 5.17µM (no result: uPA surface inh, HT1080 IDH1KD tx, IL1B secr inh, HT1080NT lethal)
CN(C)S(=O)(=O)c1cccc(NC(=O)COc2ccc(C(=O)c3ccccc3)cc2)c1	DT40 TDP1 CPT 18µM, HT1080 IDH1KD tx inconclusive, TDP1 cell noCPT 16µM, HT1080NT lethal inconclusive
CCOC(=O)N1CCN(C(=O)c2ccc3c(=O)n(Cc4ccccc4)c(=S)[nH]c3c2)CC1	none
CC(SCc1ccccc1)C(=O)Nc1ccc(F)cc1 (stereo not drawn)	none
O=C(N/N=C/c1c(O)ccc2ccccc12)c1ccc(CO)nc1	DT40 TDP1 CPT 4.61µM, HT1080 IDH1KD tx inconclusive, TDP1 cell noCPT 4.61µM
Cc1ccc2nc(CSc3nnc(NC(=O)COc4ccccc4F)s3)cc(=O)n2c1	none (no result: uPA surface inh, HT1080 IDH1KD tx, IL1B secr inh, HT1080NT lethal)
CCN(CC(=O)Nc1ccc(NC(C)=O)cc1)C(=O)CCCOc1ccc(C(C)(C)C)cc1	DT40 TDP1 CPT 18µM, HT1080 IDH1KD tx inconclusive, TDP1 cell noCPT 23µM
CCOC(=O)C1CCN(c2c(NCCCN(CC)c3ccccc3)c(=O)c2=O)CC1	none (no result: uPA surface inh)
Cc1ccc2c(c1)-c1c(c(C(=O)N3CCN(c4cc(Cl)ccc4C)CC3)nn1C)CS2	DT40 TDP1 CPT inconclusive, TDP1 cell noCPT 18.4µM (no result: uPA surface inh, HT1080 IDH1KD tx, IL1B secr inh, HT1080NT lethal)
O=C(c1cc(COc2ccc(F)cc2Cl)on1)N1CCN(C2CCCCC2)C(=O)C1	DT40 TDP1 CPT 10µM, TDP1 cell noCPT 7.3µM
Cc1cc(C)c(NC(=S)NC(NC(=O)c2ccccc2)C(Cl)(Cl)Cl)c(C)c1 (stereo not drawn)	DT40 TDP1 CPT inconclusive, HT1080 IDH1KD tx inconclusive, IL1B secr inh -75, TDP1 cell noCPT 5.8µM, HT1080NT lethal inconclusive
Cc1ccc(NC(=O)CSc2ncnc3ccccc23)cc1S(=O)(=O)N1CCCCCC1	DT40 TDP1 CPT 26µM, IL1B secr inh -90, TDP1 cell noCPT inconclusive
Cc1cccc(C)c1NC(=O)CSc1ncnc2[nH]ncc12	none
O=C1C(=Cc2ccccn2)CCc2ccccc21	DT40 TDP1 CPT 15µM, HT1080 IDH1KD tx inconclusive, IL1B secr inh -108, TDP1 cell noCPT 4.1µM, HT1080NT lethal inconclusive (no result: uPA surface inh)
O=C(CNC(=O)c1cccnc1)c1ccc(F)cc1	none (no result: uPA surface inh, HT1080 IDH1KD tx, IL1B secr inh, HT1080NT lethal)
CCOC(=O)c1c(NC(=O)c2nn(CC)cc2Br)sc2c1CCCCC2	DT40 TDP1 CPT 18µM, IL1B secr inh inconclusive, TDP1 cell noCPT inconclusive
Cc1coc2cc3oc(=O)c(CCC(=O)NCc4ccc(Cl)cc4)c(C)c3cc12	DT40 TDP1 CPT 10µM, TDP1 cell noCPT 26µM (no result: uPA surface inh, HT1080 IDH1KD tx, IL1B secr inh, HT1080NT lethal)
CCCCN(C(=O)CSc1nc2ccccc2s1)c1c(N)n(CCCC)c(=O)[nH]c1=O	TDP1 cell noCPT inconclusive
O=C(Cc1ccc(NC(=O)C2CCN(C(=O)c3ccccc3)CC2)cc1)Nc1ccc(C(=O)N2CCOCC2)cc1	none
O=C(c1ccc(N2CCN(C(=O)c3cccc(F)c3)CC2)cc1)c1cccc(F)c1	DT40 TDP1 CPT 16.4µM, IL1B secr inh inconclusive, TDP1 cell noCPT inconclusive
CC(C)C[C@H](NC(=O)c1[nH]cnc1C(=O)N[C@@H](Cc1ccccc1)C(=O)OCc1ccccc1)C(=O)OCc1ccccc1	DT40 TDP1 CPT inconclusive, TDP1 cell noCPT inconclusive
C=CCNC(=S)N1CCN(C2CCCCC2)CC1	none
COCC1CCN(C(=O)c2cc(COc3ccc(OC)c4ccccc34)on2)C1 (stereo not drawn)	DT40 TDP1 CPT inconclusive, TDP1 cell noCPT inconclusive
CN(CC(=O)NC(=O)NC1CCCCC1)CC(=O)Nc1ccc(OC(F)(F)F)cc1	DT40 TDP1 CPT inconclusive, IL1B secr inh -70, TDP1 cell noCPT inconclusive
CCc1ccc(NC(=O)[C@H](C)NC(=O)C2CCN(C(=O)[C@@H](N)Cc3ccccc3)CC2)cc1	DT40 TDP1 CPT inconclusive, TDP1 cell noCPT 16µM
COc1cccc(-c2nc3c(c(SCC(=O)Nc4cccc(C)c4C)n2)Cc2c(CO)cnc(C)c2O3)c1	none (no result: uPA surface inh, HT1080 IDH1KD tx, IL1B secr inh, HT1080NT lethal)
